Among all 360,000 compounds or so, about 1,800 (0.5%) were called active.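 Rule for the calls: active = mean inhibition of at least 75% with every replicate also reaching 75%; inconclusive = mean inhibition at least 75% but some replicate below; inactive = mean inhibition below 75%.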 Shown is part of a subset that was picked to be rich in actives.
Assay: reduction of Shn3 3'UTR firefly luciferase signal, primary screen, Schnurri-3 inhibitor project, cell-based, Clone20 osteoblasts, set 2 (AID 588674);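 note: 0% = median of neutral control wells and 100% = pilot-screen positive control compound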
Settings: Clone20 osteoblast Shn3 3'UTR firefly luciferase, 24 h; at 12.5 µM; hits give high values

Structure (SMILES)	inhibition
CCS(=O)(=O)Nc1ccc(C(=O)NCCSc2ccccc2)cc1	-6.43% (inactive)
Cc1onc(-c2ccccc2Cl)c1C(=O)N(Cc1ccc(N(C)C)cc1)C(C)C	15% (inactive)
O=C(Cn1cc(C(=O)C2CC2)c2ccccc21)Nc1ccccc1Cl	87.4% (active)
Cc1ccc2c(c1)N(C(=O)CCC(=O)N1CCc3ccccc3C1)CCO2	11.3% (inactive)
CCCCc1ccc(NC(=S)N2CCCC(CO)C2)cc1 (centres undefined)	-84.4% (inactive)
CC(=O)Nc1c2c(nn1-c1cccc(C)c1)CSC2	-0.825% (inactive)
CN(CC1CCCO1)S(=O)(=O)c1ccc(C(=O)Nc2ccc([N+](=O)[O-])cc2)cc1 (centres undefined)	39.9% (inactive)
CCCCN1CC(N2CCN(Cc3cccc(C)c3)CC2)CS1(=O)=O (centres undefined)	4.01% (inactive)
CNc1nc(SC)nc(N(C#N)CC(=O)OC)n1	-9.64% (inactive)
CC(/C=C/C1(O)C(C)CC(=O)CC1(C)C)OC1OC(CO)C(O)C(O)C1O (centres undefined)	-14.8% (inactive)
Cc1cc(-n2nc(C)cc2C)n2ncc(-c3ccccc3)c2n1	-43% (inactive)
C[C@@H]1C[C@@H]2O[C@H]2/C=C\C=C\C(=O)Cc2c(Cl)c(O)cc(O)c2C(=O)O1	86.9% (active)
O=C(NCCOc1ccccc1)c1ccccc1F	-74.7% (inactive)
CC(=NNC(=S)N1CCCCCC1)c1ccccn1	95.3% (active)
O=C(CCCCCn1c(=S)[nH]c2cc3c(cc2c1=O)OCO3)N1CCN(c2ccc(F)cc2)CC1	8.75% (inactive)
COc1ccc(C)cc1-n1nnnc1SCC(=O)c1cc(C)n(Cc2ccco2)c1C	3.21% (inactive)
COc1cc(C(O)c2nc(-c3cccc(C(=O)O)c3)cs2)ccc1F (centres undefined)	-16.5% (inactive)
COc1ccc(-c2ccc(Nc3ccc(S(=O)(=O)N4CCCC4)cc3)nn2)cc1OC	91.7% (active)
COc1cc(OC)cc(C(=O)NC2CCN(C(=O)N3c4ccccc4Sc4ccccc43)CC2)c1	38.1% (inactive)
O=c1cc(CN2CCCCCCC2)c2c(ccc3ccccc32)o1	21.3% (inactive)

Structure (SMILES)	inhibition
CC1=NNC(=O)C1CCC(=O)N/N=C\c1cccc(Cl)c1 (centres undefined)	-5.12% (inactive)
O=C(COC(=O)C1CC2CCCC(C1)C2=O)NC(=O)c1ccccc1 (centres undefined)	14.5% (inactive)
Cc1cccc(N2CCN(C(=O)CCS(=O)(=O)c3ccc4c(c3)NC(=O)C(C)S4)CC2)c1C (centres undefined)	78.8% (inactive)
Cc1cccc(NC(=O)c2nc(S(=O)(=O)Cc3ccccc3)ncc2Cl)c1	96.9% (active)
Cc1cccc(NC(=O)Cn2cc(C(=O)c3ccco3)c3ccccc32)c1	76.4% (inactive)
COc1cc(NC(=S)NCc2ccc(S(N)(=O)=O)cc2)cc(OC)c1	2.83% (inactive)
Cc1ccc(C)c(S(=O)(=O)N2CCN(CC(=O)Nc3ccc([N+](=O)[O-])cc3)CC2)c1	5.73% (inactive)
C/C(=N\NC(=O)C1(C)CC1(Br)Br)c1ccc(C)cc1C (centres undefined)	8.35% (inactive)
Cc1ccc(S(=O)(=O)CCC(=O)Nc2nnc(CC(C)C)s2)cc1	-5.29% (inactive)
C=CCSc1nc(N)cc(=O)[nH]1	15.2% (inactive)
C/C=C(/C)C(=O)O[C@@H]1c2cc3c(c4c2[C@@]2(CO4)C(=O)C(OC)=C(OC)C=C2C[C@@H](C)[C@H]1C)OCO3	-16.2% (inactive)
Cc1ccc(S(=O)(=O)Nc2ccc3ncccc3c2)cc1	86.6% (active)
CC(=O)Nc1cccc(C(=O)OCC(=O)NCc2cc(C)c(O)c(C)c2)c1	-47.1% (inactive)
Cc1ccccc1N1CCN(CCCN2C(=O)C3CCCCN3C2=O)CC1 (centres undefined)	2.03% (inactive)
COc1ccc(-c2ccc(C(=O)NCCN3CCOCC3)c3occc23)c(C)c1	12.3% (inactive)
COC(=O)C1C(=O)c2c([nH]c(C(=O)OCCSC)c2C)CC1C (centres undefined)	-58.5% (inactive)
O=C1c2ccccc2[C@@H]2C[C@@H](O)[C@H](Nc3ccccc3Cl)CCN12	55.5% (inactive)
CSc1nnc(NC(=O)c2nc(S(=O)(=O)Cc3ccc(C)cc3)ncc2Cl)s1	97% (active)
Cc1occc(=O)c1OCc1ccc(F)cc1	-22.9% (inactive)
CCCOC(=O)c1[nH]c2c(c1C)C(=O)CC(c1cccs1)C2 (centres undefined)	24.4% (inactive)

Structure (SMILES)	inhibition
Cc1cc(C)nc(SC(C)C(=O)N/N=C/c2cccs2)n1 (centres undefined)	4.78% (inactive)
COc1cc(NC(=S)N2CCCC(C)C2)cc(OC)c1OC (centres undefined)	-25.8% (inactive)
COc1cccc(CNC(=O)C(=O)NCCC2CCCCN2S(=O)(=O)c2ccc(C)cc2)c1 (centres undefined)	13.1% (inactive)
C=CCn1c(=O)c2ccccc2n2c(SCC(=O)N3CCCc4ccccc43)nnc12	-3.54% (inactive)
Cc1cc(=O)oc2c3c(cc(OCC(=O)NCC(O)c4ccccc4)c12)OC(C)(C)CC3 (centres undefined)	0.998% (inactive)
C=CCOc1nc2c(c(=O)n(C)c(=O)n2C)n1Cc1ccc(Cl)cc1Cl	86.3% (active)
Cn1c(CCNS(=O)(=O)c2ccc(F)cc2)nnc1SCc1cccnc1	-8.53% (inactive)
O=C1/C(=C\c2ccc([N+](=O)[O-])cc2)CS(=O)(=O)C/C1=C/c1ccc([N+](=O)[O-])cc1	96.5% (active)
COc1ccc(CCNc2cc(N3CCN(C(=O)c4ccccc4OC)CC3)ccc2[N+](=O)[O-])cc1OC	88.7% (active)
CC(=O)Nc1ccc(C=CC(=O)c2ccc([N+](=O)[O-])cc2)cc1	9.91% (inactive)
CC1=CC(=O)C=CC1(C)C(Cl)(Cl)Cl (centres undefined)	9.05% (inactive)
Cc1nn(Cc2ccccc2Cl)c(C)c1NC(=O)Cn1nc([N+](=O)[O-])c(Cl)c1C	3.56% (inactive)
CC(C)(CNC(=O)c1ccc(Cl)c(S(=O)(=O)N2CCc3ccccc3C2)c1)N1CCOCC1	82.5% (active)
COc1ccc(-c2c(C#Cc3ccsc3)c3cc(-c4ccc(CN5CCOCC5)cc4)ccc3n2C)cc1	10.2% (inactive)
COc1ccc(-n2c(C)nn(CC3CC3)c2=O)cc1	0.917% (inactive)
CCOc1ccc(N(C)S(=O)(=O)c2cnc[nH]2)cc1	14% (inactive)
CN1C2CCC1CC(NC(=O)c1ccc([N+](=O)[O-])cc1)C2 (centres undefined)	-1.34% (inactive)
CN(Cc1ccc(C(F)(F)F)cc1)C(=O)[C@H]1O[C@@H](n2cnc3c(N)ncnc32)[C@H](O)[C@@H]1O	6.4% (inactive)
CCCCCCCCCCOC(=O)C[N+](C)(C)CC1CCCCC1O (centres undefined)	2.65% (inactive)

Source: PubChem BioAssay AID588674 (Broad Institute, 2011)
